# Reference: PubChem BioAssay (EPA / NIEHS)
# Records with an inconclusive call do not appear. Calls of active or inactive are those of the source. The calls were made as follows: active = hit-call score of the fitted dose curve at least 0.9, where 1 is the maximum; inconclusive = response in the unintended direction; inactive = score below 0.9.
# What was measured:
# [1] = molecular target: Cellular tumor antigen p53 (Homo sapiens) (UniProt P04637); experiment: TOX21_p53_BLA_p3_ratio: Tox21 HCT-116 p53 Agonism Beta-lactamase Assay, Ratio, Phase 3 (AID 2283596)
# Summary of the method: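 HCT116 p53-bla cells (4000/well) given compound in DMSO (217-fold dilution) after 5 h, incubated 16 h at 37C. CCF4-AM substrate 2 h at room temperature; 460/530 nm emission ratio, gain fitted against DMSO.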
# [2] = molecular target: Cellular tumor antigen p53 (Homo sapiens) (UniProt P04637); experiment: TOX21_p53_BLA_p5_ratio: Tox21 HCT-116 p53 Agonism Beta-lactamase Assay, Ratio, Phase 5 (AID 2283599)
# Summary of the method: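 Beta-lactamase reporter ratio (blue 460 nm over green 530 nm, 405 nm excitation) after 2 h CCF4-AM loading, in HCT-116 cells exposed 16 h at 37 C to compounds pinned at 217-fold dilution. Increases relative to DMSO baseline scored.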
# [3] = molecular target: Cellular tumor antigen p53 (Homo sapiens) (UniProt P04637); experiment: TOX21_p53_BLA_p4_ratio: Tox21 HCT-116 p53 Agonism Beta-lactamase Assay, Ratio, Phase 4 (AID 2283601)
# Summary of the method: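 Signal is the blue/green (460nm/530nm) ratio of cleaved versus uncleaved CCF4-AM substrate, read after 2 h substrate loading. Cells were HCT116 carrying the p53-responsive beta-lactamase reporter, dosed 16 h at 37C, 5% CO2; CellTiter-Glo measured in parallel.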
# [4] = TOX21_p53_BLA_p4_viability: Viability Assessment in the Tox21 HCT-116 p53 Agonism Beta-lactamase Assay, Phase 4 (AID 2283597);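 also: hits lower the luminescence signal meaning cytotoxicity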
# Summary of the method: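 HCT116 p53-bla cells (4000/well) rested 5 h at 37C, then received compounds in DMSO (217-fold dilution) for 16 h at 37C, 5% CO2. CellTiter-Glo was added after the CCF4-AM read, and luminescence was read after 30 min at room temperature.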
# [5] = TOX21_p53_BLA_p5_viability: Viability Assessment in the Tox21 HCT-116 p53 Agonism Beta-lactamase Assay, Phase 5 (AID 2283600)
# Summary of the method: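 Cells were plated at 4000/well, rested 5 h at 37C, then given compounds in DMSO (217-fold dilution) for 16 h at 37C, 5% CO2. Following the CCF4-AM beta-lactamase read, CellTiter-Glo was added and luminescence was read after 30 min at room temperature.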
# [6] = molecular target: Thyroid hormone receptor alpha (Rattus norvegicus) + Thyroid hormone receptor beta (Rattus norvegicus) (UniProt P18113+P63059); experiment: TOX21_TR_LUC_GH3_Antagonist_Followup: Tox21 GH3 Thyroid Hormone Receptor Antagonism Luciferase Follow-Up Assay (AID 2283942)
# Summary of the method: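 Confirmatory qHTS, antagonist mode: T3 (1.0 nM final) + test cpd, 15 conc, 92 uM–5nM final, GH3 rat pituitary line, 24 h, 37C. Luc reporter, RLU vs DMSO.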
# [7] = molecular target: THRB (gene 7068) (UniProt P10828); experiment: TOX21_TRB_BLA_Antagonist_Followup_ratio: Tox21 Thyroid Hormone Receptor beta Antagonism Beta-lactamase (BLA) Follow-Up Assay, Ratio (AID 2283958)
# Summary of the method: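 HEK293T cells with a GAL4-TRb LBD fusion and UAS-bla reporter, 3,000 cells/well in phenol red-free DMEM with 2% charcoal-stripped FBS. Exposed 18 h at 37C to 11 concentrations in triplicate; CCF4 460:530 nm ratio after 2 h, DMSO-referenced.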
# [8] = TOX21_TRB_BLA_Antagonist_Followup_viability: Viability Assessment in the Tox21 Thyroid Hormone Receptor beta Antagonism Beta-lactamase (BLA) Follow-Up Assay (AID 2283961)
# Summary of the method: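 HEK293T cells stably expressing GAL4-DBD/human TRβ-LBD with UAS-bla reporter, 3,000 cells/well in phenol red-free DMEM, 2% charcoal-stripped FBS. Compounds at 11 concentrations in triplicate, 18 h at 37C/5% CO2; viability by CellTiter-Glo luminescence after 30 min at room temperature.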
# [9] = molecular target: Retinoic acid receptor RXR-alpha (Homo sapiens) (UniProt P19793); experiment: TOX21_TR_RXR_BLA_Antagonist_Followup_ratio: Tox21 Thyroid Hormone Receptor beta Retinoid X Receptor alpha (RXRa) Antagonism Beta-lactamase (BLA) Follow-Up Assay, Ratio (AID 2283972)
# Summary of the method: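 RXRa-UAS-bla HEK293T cells in phenol red-free DMEM with 2% charcoal-stripped FBS; compounds at 11 concentrations in triplicate, 16 h at 37C. LiveBLAzer FRET-B/CCF4-AM substrate 2 h at room temperature; read as 460:530 nm ratio versus DMSO.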
# [10] = TOX21_TR_RXR_BLA_Antagonist_Followup_viability: Viability Assessment in the Tox21 Thyroid Hormone Receptor beta Retinoid X Receptor alpha (RXRa) Antagonism Beta-lactamase (BLA) Follow-Up Assay (AID 2283979)
# Summary of the method: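 Follow-up compounds (11 concentrations, triplicate) were incubated 16 h at 37C/5% CO2 with HEK293T RXRa-bla cells seeded at 2,500/well in charcoal-stripped-serum medium. ATP content by CellTiter-Glo luminescence gave viability; curves fitted in both directions against DMSO.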
# Cellular tumor antigen p53 (Homo sapiens), sequence (P04637 whole entry, looked up): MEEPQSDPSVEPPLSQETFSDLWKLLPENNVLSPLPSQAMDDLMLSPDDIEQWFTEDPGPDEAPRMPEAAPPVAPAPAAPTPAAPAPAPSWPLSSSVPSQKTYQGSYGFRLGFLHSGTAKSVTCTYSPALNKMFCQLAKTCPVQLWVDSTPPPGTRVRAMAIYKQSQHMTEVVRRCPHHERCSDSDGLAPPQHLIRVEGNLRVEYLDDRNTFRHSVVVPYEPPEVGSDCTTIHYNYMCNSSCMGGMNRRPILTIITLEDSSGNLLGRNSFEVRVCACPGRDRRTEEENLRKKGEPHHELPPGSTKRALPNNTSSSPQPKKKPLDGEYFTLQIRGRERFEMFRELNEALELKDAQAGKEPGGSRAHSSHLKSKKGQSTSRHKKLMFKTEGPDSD
# Retinoic acid receptor RXR-alpha (Homo sapiens), sequence (P19793 whole entry, looked up): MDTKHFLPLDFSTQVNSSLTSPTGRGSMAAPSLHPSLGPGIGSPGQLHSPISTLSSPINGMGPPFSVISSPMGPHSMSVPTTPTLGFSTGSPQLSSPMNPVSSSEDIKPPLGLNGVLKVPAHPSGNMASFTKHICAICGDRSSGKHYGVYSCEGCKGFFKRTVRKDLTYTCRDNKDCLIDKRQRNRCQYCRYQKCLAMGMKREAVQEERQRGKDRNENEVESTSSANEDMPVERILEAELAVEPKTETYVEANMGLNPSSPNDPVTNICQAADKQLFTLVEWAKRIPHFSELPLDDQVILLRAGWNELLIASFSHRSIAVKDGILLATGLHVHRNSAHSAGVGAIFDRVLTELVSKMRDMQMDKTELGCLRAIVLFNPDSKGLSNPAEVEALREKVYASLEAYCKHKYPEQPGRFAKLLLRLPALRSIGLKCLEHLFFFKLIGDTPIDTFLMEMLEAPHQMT
# THRB (gene 7068), sequence (P10828 whole entry, looked up, the tested form may be a part): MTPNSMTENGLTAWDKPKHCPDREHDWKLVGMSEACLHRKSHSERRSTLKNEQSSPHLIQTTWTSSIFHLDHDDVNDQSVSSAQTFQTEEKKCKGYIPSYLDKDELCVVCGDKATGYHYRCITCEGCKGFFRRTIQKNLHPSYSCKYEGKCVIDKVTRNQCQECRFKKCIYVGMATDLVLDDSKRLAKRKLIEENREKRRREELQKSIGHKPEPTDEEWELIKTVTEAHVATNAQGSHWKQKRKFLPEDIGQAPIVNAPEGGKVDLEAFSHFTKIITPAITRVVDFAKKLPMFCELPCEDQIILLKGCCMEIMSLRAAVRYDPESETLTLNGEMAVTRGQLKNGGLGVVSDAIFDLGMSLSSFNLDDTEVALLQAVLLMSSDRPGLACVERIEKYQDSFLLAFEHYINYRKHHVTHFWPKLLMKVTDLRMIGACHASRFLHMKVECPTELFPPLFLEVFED
compound,measurement,setting,value
C=CC(=O)OCCOCCOC(=O)C=C,outcome,[1],inactive
same,outcome,[2],inactive
same,outcome,[3],inactive
C[C@H]1[C@H](NC(=O)C(=NOC(C)(C)C(=O)O)c2csc(N)n2)C(=O)N1S(=O)(=O)O,outcome,[1],inactive
same,outcome,[3],inactive
CC(C(=O)O)c1ccc2c(c1)CC(=O)c1ccccc1S2 (stereo not given),outcome,[4],inactive
CN1CCN(CCC(=O)N2c3ccccc3Sc3ccc(C(F)(F)F)cc32)CC1,outcome,[1],inactive
same,outcome,[3],inactive
CN1CCC(=C2c3ccccc3CCc3sccc32)CC1,outcome,[4],inactive
CC(=NCc1ccccc1)c1ccccc1O,outcome,[1],inactive
same,outcome,[5],inactive
same,outcome,[3],inactive
COc1ccc(-c2nc3ccc(C4=NNC(=O)CC4C)cc3[nH]2)cc1 (stereo not given),AC50,[1],21.5 µM (active)
same,AC50,[2],16.3 µM (active)
same,AC50,[3],15 µM (active)
O=C1C(CCS(=O)c2ccccc2)C(=O)N(c2ccccc2)N1c1ccccc1 (stereo not given),outcome,[1],inactive
same,outcome,[3],inactive
OCC(O)CN1CCN(c2ccccc2)CC1 (stereo not given),outcome,[1],inactive
same,outcome,[2],inactive
same,outcome,[3],inactive
CCOc1cc(N)c(Cl)cc1C(=O)NCC1CN(Cc2ccc(F)cc2)CCO1 (stereo not given),outcome,[1],inactive
same,outcome,[5],inactive
same,outcome,[3],inactive
OCC(F)(F)F,outcome,[1],inactive
same,outcome,[5],inactive
C=CCSSCCC,outcome,[4],inactive
Cc1ccc(N)cc1[N+](=O)[O-],outcome,[1],inactive
same,outcome,[3],inactive
CC(Oc1ccccc1)C(=O)N[C@@H]1C(=O)N2[C@@H]1SC(C)(C)[C@@H]2C(=O)O (stereo not given in full),outcome,[1],inactive
same,outcome,[5],inactive
same,outcome,[3],inactive
CC(=O)N[C@@H](CC(=O)N[C@@H](CCC(=O)O)C(=O)O)C(=O)O,outcome,[1],inactive
same,outcome,[5],inactive
Nc1ccc(Cl)cc1[N+](=O)[O-],outcome,[1],inactive
same,outcome,[2],inactive
same,outcome,[3],inactive
CC(C)N=C=NC(C)C,outcome,[1],inactive
same,outcome,[2],inactive
same,outcome,[3],inactive
C=CCc1cc(OC)c(O)c(C(=O)NCCO)c1,outcome,[4],inactive
OCCCCCCCl,outcome,[1],inactive
same,outcome,[3],inactive
CCC1NC(=O)c2cc(S(N)(=O)=O)c(Cl)cc2N1 (stereo not given),outcome,[1],inactive
same,outcome,[2],inactive
same,outcome,[3],inactive
NNc1nnc(Cc2ccncc2)c2ccccc12,outcome,[1],inactive
same,outcome,[6],inactive
same,outcome,[7],inactive
same,outcome,[8],inactive
same,outcome,[9],inactive
same,outcome,[10],inactive
CC(O)CCCCn1c(=O)c2c(ncn2C)n(C)c1=O (stereo not given),outcome,[1],inactive
same,outcome,[2],inactive
same,outcome,[3],inactive
CC1CCCC(C)N1NC(=O)c1ccc(Cl)c(S(N)(=O)=O)c1 (stereo not given),outcome,[1],inactive
same,outcome,[5],inactive
OCC1(CO)COC(C(Cl)(Cl)Cl)OC1,outcome,[1],inactive
same,outcome,[2],inactive
same,outcome,[3],inactive
C=CC(=O)CC,outcome,[4],inactive
same,outcome,[2],inactive
CC(=O)OCC(=O)Nc1cc(C#N)cc(NC(=O)COC(C)=O)c1Cl,outcome,[4],inactive
same,outcome,[5],inactive
Cc1c(O)cc2c(c1C)O[C@](C)(CCC[C@H](C)CCC[C@H](C)CCCC(C)C)CC2,outcome,[4],inactive
same,outcome,[2],inactive
Cc1onc(-c2c(Cl)cccc2Cl)c1C(=O)N[C@@H]1C(=O)N2[C@@H]1SC(C)(C)[C@@H]2C(=O)O,outcome,[4],inactive
same,outcome,[5],inactive
CCC(=O)CC,outcome,[4],inactive
same,outcome,[5],inactive
NC(=O)Oc1ccc(Cc2ccccc2)cc1,outcome,[4],inactive
same,outcome,[3],inactive
ClCCl,outcome,[4],inactive
same,outcome,[2],inactive
same,outcome,[3],inactive
CN1C(C(=O)Nc2ccccn2)C(=O)c2sc(Cl)cc2S1(=O)=O (stereo not given),outcome,[4],inactive
same,outcome,[2],inactive
same,outcome,[3],inactive
Nc1c(Cl)cc(Cl)cc1Cl,outcome,[4],inactive
same,outcome,[2],inactive
same,outcome,[3],inactive
C=CCC=CC,outcome,[4],inactive
same,outcome,[5],inactive
same,outcome,[3],inactive
CC(CN1c2ccccc2Sc2ccc(S(=O)(=O)N(C)C)cc21)N(C)C (stereo not given),outcome,[4],inactive
same,outcome,[3],inactive
CC(C(=O)O)c1ccc(CC2CCCC2=O)cc1 (stereo not given),outcome,[4],inactive
same,outcome,[2],inactive
same,outcome,[5],inactive
same,outcome,[3],inactive
Nc1nc(N)c(-c2ccccc2)s1,outcome,[4],inactive
same,outcome,[2],inactive
same,outcome,[5],inactive
same,outcome,[3],inactive
Cc1ccc(C(=O)Nc2ccc(S(=O)(=O)O)c3cc(S(=O)(=O)O)cc(S(=O)(=O)O)c23)cc1NC(=O)c1cccc(NC(=O)Nc2cccc(C(=O)Nc3cc(C(=O)Nc4ccc(S(=O)(=O)O)c5cc(S(=O)(=O)O)cc(S(=O)(=O)O)c45)ccc3C)c2)c1,outcome,[4],inactive
same,outcome,[5],inactive
CN1CCN(C2=Nc3ccccc3Oc3ccc(Cl)cc32)CC1,outcome,[4],inactive
same,outcome,[2],inactive
same,outcome,[3],inactive
CNc1c2c(nn1C)CCCC2,outcome,[4],inactive
same,outcome,[2],inactive
same,outcome,[5],inactive
CC(=O)[C@@]1(O)CC[C@H]2[C@@H]3C=C(Cl)C4=CC(=O)[C@@H]5C[C@@H]5[C@]4(C)[C@H]3CC[C@@]21C,outcome,[4],inactive
same,outcome,[5],inactive
Cc1ccc(C=O)cc1C,outcome,[4],inactive
same,outcome,[2],inactive
same,outcome,[5],inactive
CCc1ccc(C(=O)C(C)CN2CCCCC2)cc1 (stereo not given),outcome,[4],inactive
same,outcome,[2],inactive
same,outcome,[5],inactive
same,outcome,[3],inactive
